Compound activity (PubChem BioAssay)
ATG4B inh: blocks human ATG4B protease cleavage of LC3 substrate. inhibition, % at 8.33 µM. 340,000 tested, 0.51% active. ATG4B cleavage of LC3-PLA2, NBD-HPC fluorescence, 1 h. Q9Y4P1; in the data active means inhibition above about 40%
PREPL inhibitor: inhibits the human prolyl oligopeptidase-like enzyme | recombinant PREPL, fluorescence polarization activity-based probe | inhibition, % at 5.96 µM | 320,000 tested, 0.68% active; in the data active means inhibition above about 43%;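 further: 0% = enzyme with DMSO and 100% = wells lacking enzyme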
MEKK3 PB1 HTS: MEKK3-MEK5 PB1 interaction, increase or decrease; bead-based flow cytometry, Alexa488-MEK5 binding to MEKK3; actives lie on both sides; 0 = blocked by unlabeled MEK5, 100 = vehicle; 290,000 tested, 1.4% active; binding response (% of control), % at 10 µM; AID 1529; Q99759;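 active means binding response more than 3 SD above or below the average of its plate-row segment, actives on both sides; inconclusive means wells at one plate position flagged as instrument error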;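 further: Alexa488 bead fluorescence after subtracting the streptavidin-only scavenger bead signal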
Target sequence (Q99759 whole entry, looked up): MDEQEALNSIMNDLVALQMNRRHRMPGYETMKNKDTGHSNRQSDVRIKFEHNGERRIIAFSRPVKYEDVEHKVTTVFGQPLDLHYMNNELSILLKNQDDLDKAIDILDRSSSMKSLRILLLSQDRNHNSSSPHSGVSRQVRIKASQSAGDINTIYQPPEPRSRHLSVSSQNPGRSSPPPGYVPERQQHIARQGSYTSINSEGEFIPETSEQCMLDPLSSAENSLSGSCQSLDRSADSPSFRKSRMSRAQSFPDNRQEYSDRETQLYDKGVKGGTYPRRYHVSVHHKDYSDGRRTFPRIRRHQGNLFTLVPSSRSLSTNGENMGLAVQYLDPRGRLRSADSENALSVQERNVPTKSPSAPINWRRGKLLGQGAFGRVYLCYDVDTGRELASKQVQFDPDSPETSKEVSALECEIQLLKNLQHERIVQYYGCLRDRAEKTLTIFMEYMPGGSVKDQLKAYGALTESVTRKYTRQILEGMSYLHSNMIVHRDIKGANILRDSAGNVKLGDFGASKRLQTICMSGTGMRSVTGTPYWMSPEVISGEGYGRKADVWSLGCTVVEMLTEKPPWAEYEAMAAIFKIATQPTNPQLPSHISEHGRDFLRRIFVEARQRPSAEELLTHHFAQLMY
UBC13 inh: blocks human UBC13 polyubiquitin chain formation; inhibition, % at 20 µM; 330,000 tested, 0.47% active; AID 485273; TR-FRET; in the data active means inhibition above about 45%, passing the limit was not always enough; inconclusive means no clear call, values can overlap the other calls
MEKK2wt PB1 HTS: raises or lowers MEK5 binding to wildtype human MEKK2 PB1 domain | AID 1531 | 290,000 tested, 1.1% active | bead flow cytometry, Alexa488-MEK5 binding to MEKK2 WT; actives lie on both sides | binding response (% of control), % at 10 µM | Q9Y2U5; in the data active means binding response below about 67% or above about 130%; inconclusive means no clear call, values can overlap the other calls; inactive means in between
MEKK2mut PB1 HTS: signal of MEK5 binding to mutant human MEKK2 PB1 domain; bead flow cytometry, Alexa488-MEK5 binding to MEKK2 mutant; percent response, % at 10 µM; 290,000 tested, 0.35% active; AID 1530; in the data active means percent response above about 24%, passing the limit was not always enough
MEKK2wt confirm: raises or lowers MEK5 binding to wildtype human MEKK2, retest | binding response (% of control), % at 10 µM | bead flow cytometry, Alexa488-MEK5 binding to MEKK2 WT; actives lie on both sides | 5,900 tested, 2.4% active | AID 1892 | shares compounds with MEKK3 PB1 HTS; in the data active means binding response below about 16% or above about 210%; inactive means in between
MEKK2mut confirm: signal of MEK5 binding to mutant human MEKK2, retest | percent response, % at 10 µM | 5,900 tested, 2% active | bead flow cytometry, Alexa488-MEK5 binding to MEKK2 mutant | shares compounds with MEKK3 PB1 HTS; in the data active means percent response mostly above about 71%, no sharp cut-off; inactive means mostly below about 38%;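 further: higher means compound restores mutant binding toward wildtype level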
MEKK3-MEK5 inh: confirmation of inhibitors of MEK5 binding to human MEKK3; AID 1894; bead flow cytometry, Alexa488-MEK5 binding to MEKK3; active compounds read low; shares compounds with MEKK3 PB1 HTS; 5,900 tested, 1.8% active; binding response (% of control), % at 10 µM;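 active means binding response below 72% of control, or above a set upper limit, though filed actives all read lower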;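 further: 100% = DMSO only wells and 0% = binding blocked by excess unlabeled MEK5; lower values mean stronger disruption of MEK5 binding to MEKK3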
Numbers without * were called inactive; [ ] = remark or other dose. An excerpt weighted towards active compounds, which were near 3.1% of everything screened.

Results for COC(=O)/C(C#N)=C/c1c(N2CCN(c3ccccc3)CC2)nc2c(C)cccn2c1=O ?
ATG4B inh: 24; MEKK3 PB1 HTS: 105; UBC13 inh: -1; MEKK2wt PB1 HTS: 100; MEKK2mut PB1 HTS: 1

How did Clc1cccc(Nc2nc(-c3cccnc3)cs2)c1 do in these assays?
ATG4B inh: -10; PREPL inhibitor: 19; UBC13 inh: 27; MEKK2wt PB1 HTS: 154*; MEKK2wt confirm: 103; MEKK2mut confirm: -1; MEKK3-MEK5 inh: 102

Results for Cc1cc2cc(CNC(=O)c3cccc([N+](=O)[O-])c3)ccc2n1C ?
ATG4B inh: -2; PREPL inhibitor: 20; MEKK3 PB1 HTS: 72*[inhibitor]; UBC13 inh: 1; MEKK2wt PB1 HTS: 87; MEKK2mut PB1 HTS: 5; MEKK2wt confirm: 109; MEKK2mut confirm: 9; MEKK3-MEK5 inh: 101

How did COc1cc(OC)cc(C(=O)NCC(=O)OCC(=O)N2CC(C)CC(C)C2)c1 (stereo unspecified) do in these assays?
ATG4B inh: 1; PREPL inhibitor: -3; MEKK3 PB1 HTS: 85; UBC13 inh: 5; MEKK2wt PB1 HTS: 99; MEKK2mut PB1 HTS: -2

Results for CNC(=O)C(=O)Nc1c(C)cc(C)cc1C ?
ATG4B inh: -8; PREPL inhibitor: 3; MEKK3 PB1 HTS: 134*; UBC13 inh: -3; MEKK2wt PB1 HTS: 111; MEKK2mut PB1 HTS: 1; MEKK2wt confirm: -1.0*[inhibitor]; MEKK2mut confirm: -29; MEKK3-MEK5 inh: 0.0*

How did COc1cccc(CC(=O)Nc2nc3ccccc3[nH]2)c1 do in these assays?
ATG4B inh: 5; PREPL inhibitor: -2; MEKK3 PB1 HTS: 96; UBC13 inh: -14; MEKK2mut PB1 HTS: 112*; MEKK2wt confirm: 109; MEKK2mut confirm: 4; MEKK3-MEK5 inh: 105

What do the screens show for `O=C(CSc1nc2ncc(Br)cc2[nH]1)c1ccc([N+](=O)[O-])cc1`?
ATG4B inh: -4; PREPL inhibitor: 15; MEKK3 PB1 HTS: 132*; UBC13 inh: -14; MEKK2wt PB1 HTS: 101; MEKK2mut PB1 HTS: 0; MEKK2wt confirm: 107; MEKK2mut confirm: 1; MEKK3-MEK5 inh: 103

How did Cc1ccc(Cc2nnc3n(-c4ccccc4)nc(C(=O)c4ccccc4)n3c2=O)cc1 do in these assays?
ATG4B inh: -13; PREPL inhibitor: -7; MEKK3 PB1 HTS: 65*[inhibitor]; UBC13 inh: 3; MEKK2wt PB1 HTS: 86; MEKK2mut PB1 HTS: -2; MEKK2wt confirm: 96; MEKK2mut confirm: 1; MEKK3-MEK5 inh: 98

Results for CCC(O)c1nc2ccccc2n1CCc1ccccc1 (stereo unspecified) ?
ATG4B inh: -6; PREPL inhibitor: 2; MEKK3 PB1 HTS: 109; UBC13 inh: 4; MEKK2wt PB1 HTS: 108; MEKK2mut PB1 HTS: 10

What do the screens show for `CCN=C1S/C(=C\c2ccc(N3CCOCC3)cc2C)C(=O)N1CC`?
ATG4B inh: -8; PREPL inhibitor: 11; MEKK3 PB1 HTS: 106; UBC13 inh: 2; MEKK2wt PB1 HTS: 106; MEKK2mut PB1 HTS: -1

Results for Fc1ccc(NCc2nnc(SCc3nnc(-c4ccccc4)o3)n2CC2CCCO2)cc1 (stereo unspecified) ?
ATG4B inh: -5; PREPL inhibitor: -3; MEKK3 PB1 HTS: 124*; UBC13 inh: 11; MEKK2wt PB1 HTS: 123; MEKK2mut PB1 HTS: 6; MEKK2wt confirm: 91; MEKK2mut confirm: -5; MEKK3-MEK5 inh: 95

How did COc1cc(/C=C/C(=O)OCC(=O)Nc2oc(C)c3c(C)n[nH]c(=O)c23)ccc1OC(F)F do in these assays?
ATG4B inh: 10; PREPL inhibitor: 23; UBC13 inh: -8

What do the screens show for `COc1cc2nc(N(CCCN(C)C)C(=O)c3ccc(S(=O)(=O)N4CCc5ccccc54)cc3)sc2cc1OC`?
ATG4B inh: -16; PREPL inhibitor: 19; UBC13 inh: 40

How did O=C(Nc1cccnc1Cl)c1cc2c(s1)-c1ccccc1OC2 do in these assays?
ATG4B inh: -5; PREPL inhibitor: -8; MEKK3 PB1 HTS: 98; UBC13 inh: 26; MEKK2wt PB1 HTS: 96; MEKK2mut PB1 HTS: 0

What do the screens show for `CC1(C)NC(=O)N(CC(O)Cn2nnc3ccccc32)C1=O` (stereo unspecified)?
ATG4B inh: -3; PREPL inhibitor: 24; MEKK3 PB1 HTS: 80*[inhibitor]; UBC13 inh: -4; MEKK2wt PB1 HTS: 88; MEKK2mut PB1 HTS: -12; MEKK2wt confirm: 115; MEKK2mut confirm: 11; MEKK3-MEK5 inh: 105

What do the screens show for `CCOc1ccc(CN(C)CC(=O)NNC(=O)c2ccc(Cl)cc2)cc1OC`?
ATG4B inh: 5; PREPL inhibitor: 1; MEKK3 PB1 HTS: 128*; UBC13 inh: -9; MEKK2wt PB1 HTS: 98; MEKK2mut PB1 HTS: -1; MEKK2wt confirm: 100; MEKK2mut confirm: -7; MEKK3-MEK5 inh: 97

What do the screens show for `CC(C)(C)C1CCC2(CC1)C(Nc1cccc(C(F)(F)F)c1)=NC(=S)N2CC#N` (stereo unspecified)?
ATG4B inh: -5; PREPL inhibitor: 1; MEKK3 PB1 HTS: 2.0*[inhibitor]; UBC13 inh: 2; MEKK2wt PB1 HTS: 3.0*[inhibitor]; MEKK2mut PB1 HTS: -18; MEKK2wt confirm: 99; MEKK2mut confirm: -1; MEKK3-MEK5 inh: 98

Results for CN1CCN(c2ccc(Cl)cc2NC(=O)CCN2C(=O)c3ccccc3C2=O)CC1 ?
ATG4B inh: -6; PREPL inhibitor: 42; MEKK3 PB1 HTS: 108; UBC13 inh: 36; MEKK2wt PB1 HTS: 171*; MEKK2mut PB1 HTS: 0; MEKK2wt confirm: 155; MEKK2mut confirm: 34; MEKK3-MEK5 inh: 101

What do the screens show for `CCn1c(CCC(=O)N(C)CC(=O)Nc2cccc(F)c2)nc2cc(S(=O)(=O)N(C)C)ccc21`?
ATG4B inh: -7; PREPL inhibitor: -5; UBC13 inh: 9

How did Cc1nn2c(N3CCN(C)CC3)cc(C(C)(C)C)nc2c1-c1ccccc1 do in these assays?
ATG4B inh: -3; PREPL inhibitor: 21; MEKK3 PB1 HTS: 106; UBC13 inh: 24; MEKK2wt PB1 HTS: 144*; MEKK2mut PB1 HTS: 23; MEKK2wt confirm: 150; MEKK2mut confirm: 31; MEKK3-MEK5 inh: 106
